Source: PubChem BioAssay
LASV entry inh: inhibitors of Lassa virus binding or cell entry; AID 540256; Lassa virus pseudotype entry inhibition, cell reporter; Potency, µM (top dose mostly 37.9 µM), actives largely listed as inhibitors; actives 1.2% (n = 300,000); calls by dose curve; tested in HEK293 cells; further: nearly all actives have a fitted effect of over 50% in size
Vaccinia mCherry: vaccinia inhibition (mCherry reporter). Vaccinia virus mCherry reporter infection, fluorescence. Potency, µM (top dose mostly 36.5 µM), hits mostly inhibitors. actives 0.63% (n = 310,000). AID 720579; calls by dose curve; tested in A549 cells; further: nearly all actives have a fitted effect of over 35% in size
FMDV antiviral: antivirals against foot and mouth disease virus; actives 1.2% (n = 410,000); FMDV antiviral cell-based qHTS; Potency, µM (highest dose often 57.9 µM), actives largely listed as inhibitors; calls by dose curve; tested in HEK293T cells; further: read-out not given here; nearly all actives have a fitted effect of over 45% in size
Marburg entry inh: Marburg virus entry inhibition. Marburg virus pseudotyped entry inhibition, cell reporter. Potency, µM (top dose mostly 37.8 µM), usual class: inhibitors. actives 1.8% (n = 300,000). AID 540276; calls by dose curve; tested in HEK293 cells
VACV Venus inh: vaccinia inhibition (Venus reporter); Vaccinia virus Venus reporter expression, fluorescence; Potency, µM (doses to about 36.5 µM), usual class: inhibitors; actives 0.46% (n = 330,000); calls by dose curve; tested in A549 cells; further: nearly all actives have a fitted effect of over 30% in size
HCMV inh: inhibitors of human cytomegalovirus; HFF cells, HCMV-luciferase reporter, 72 h; stronger effect = lower value; actives 4.5% (n = 410,000); activity change, negative = inhibition, % at 57.5 µM; in the data active means activity change below about -60%; inconclusive means no clear call, values can overlap the other calls; inactive means above about -39%
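Cell-based, HFFs, 1000 cells/well, 16 h 37C; cpds in DMSO + HCMV-luc, MOI 1 PFU/cell; 72 h 37C; OneGlo luminescence after 5 min RT; norm. to buffer vs Salinomycin 10uM.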
Large screens that a line does not name were inactive. In the library only some 6.5% were active in any assay of this set; here they are far more common.

O=C(c1ccc(Cl)cc1)C1CCCN(Cc2cnn(-c3ccccc3)c2)C1 (centres undefined)	Marburg entry inh 5.6µM
CC(C)(C)C1CCC(=NNC(=S)NCc2ccccc2)CC1 (centres undefined)	LASV entry inh inconclusive, Vaccinia mCherry inconclusive, HCMV inh -62
c1csc(-c2nc(NCC3CCCO3)c3ccccc3n2)c1 (centres undefined)	Marburg entry inh 10µM
Cc1nn(CC(=O)Nc2c(C)n(C)n(-c3ccccc3)c2=O)c(C)c1[N+](=O)[O-]	none
CC(C)(C)c1ccc(-c2cc(C(=O)NNC(=O)Nc3ccccc3)c3ccccc3n2)cc1	LASV entry inh 5.62µM, FMDV antiviral inconclusive, Marburg entry inh inconclusive, VACV Venus inh inconclusive
CCC1CCCCN1Cc1nc2c(c(=O)n(C)c(=O)n2C)n1Cc1c(F)cccc1Cl (centres undefined)	none (no result: LASV entry inh, FMDV antiviral, Marburg entry inh, HCMV inh)
CN=c1sc2ccccc2n1C[C@@H](O)COCc1ccco1	none (no result: LASV entry inh, Vaccinia mCherry, FMDV antiviral, VACV Venus inh, HCMV inh)
O=C(NCc1ccccc1)c1ccc(-c2ccccc2C(F)(F)F)o1	LASV entry inh 2.3µM, Marburg entry inh inconclusive
CCCC(=O)Nc1nnc(SCc2cc(=O)n3cccc(C)c3n2)s1	none (no result: Marburg entry inh)
CCCCSCCCNC(=O)C1CCN(Cc2nc(-c3ccc(CC)cc3)oc2C)CC1	LASV entry inh inconclusive
O=C(NCc1nnc2n1CCN(C(=O)/C=C/c1ccccc1)CC2)c1cccc(F)c1	none (no result: LASV entry inh, Marburg entry inh, HCMV inh)
C[N+](C)(C)CCC(=O)N1C/C(=C/c2ccccc2)C(=O)/C(=C\c2ccccc2)C1	LASV entry inh inconclusive, Vaccinia mCherry inconclusive, FMDV antiviral inconclusive, Marburg entry inh inconclusive, VACV Venus inh inconclusive, HCMV inh -67
COc1ccc(Nc2nc(N3CCCC3)c3ccccc3n2)cc1	LASV entry inh inconclusive, Vaccinia mCherry 8.9µM, FMDV antiviral inconclusive, Marburg entry inh 1.6µM, VACV Venus inh 10µM
CCc1ccc(CNC(=O)CCn2c(=O)c3cccn3c3ccc(F)cc32)cc1	HCMV inh inconclusive (no result: Marburg entry inh)
Cc1ccc2nc(-c3cc(-c4ccccc4)no3)cn2c1	LASV entry inh 0.891µM, Marburg entry inh inconclusive
CCN(CC)c1ccc(CNc2nc3ccccc3n2CCN2CCOCC2)cc1	Marburg entry inh 11.2µM
CCCCCCC(=O)Cc1cc(OC)c(OC)cc1C=C(C(C)=O)C(=O)OC	none (no result: LASV entry inh, Vaccinia mCherry, FMDV antiviral, VACV Venus inh, HCMV inh)
CCOC(=O)c1ccc(N2C(=O)c3n[nH]c(-c4ccco4)c3C2c2ccc(O)c(OCC)c2)cc1 (centres undefined)	LASV entry inh inconclusive, FMDV antiviral inconclusive, Marburg entry inh 7.9µM, HCMV inh -105
CCCC(=O)NC(c1ccc(C)cc1)c1ccc2cccnc2c1O (centres undefined)	LASV entry inh inconclusive, Vaccinia mCherry inconclusive, Marburg entry inh 2.8µM, VACV Venus inh inconclusive (no result: HCMV inh)
CCOC(=O)N1CCc2c(sc3c2c(=O)n(CCc2ccccc2)c(=O)n3Cc2ccc(F)cc2)C1	FMDV antiviral inconclusive, Marburg entry inh inconclusive
CCc1noc(-c2ccc(NC(C)c3ccccc3)c([N+](=O)[O-])c2)n1 (centres undefined)	none
CCn1c(=O)c2cc(C(=O)N(C)c3cc(C)ccc3C)sc2c2ccccc21	FMDV antiviral inconclusive
CCOC(=O)c1ccc(NC(=O)c2ccc3c(c2)C(=O)N(CC2CCCO2)C3=O)cc1 (centres undefined)	FMDV antiviral 28.2µM
O=C(Nc1cccc(-c2csc(Nc3cccc(C(F)(F)F)c3)n2)c1)c1cc([N+](=O)[O-])cc(C(F)(F)F)c1	Vaccinia mCherry inconclusive, FMDV antiviral 40µM (no result: LASV entry inh, Marburg entry inh)
CCCCNC(=O)C(NC(=O)c1ccccc1)C(=O)c1ccccc1 (centres undefined)	none (no result: LASV entry inh, Marburg entry inh)
Cn1nc(-c2ccc(C(=O)Nc3ccc(F)cc3)cc2)c2ccccc2c1=O	LASV entry inh inconclusive, FMDV antiviral 40µM, Marburg entry inh inconclusive
N#CC1=C(N)Oc2cc(N)ccc2C1c1ccc(Cl)cc1 (centres undefined)	LASV entry inh inconclusive, Vaccinia mCherry inconclusive, Marburg entry inh inconclusive
COC1=C[C@@H]2C3=C([C@@H]2C1=O)[C@@H](NC(C)=O)CCc1cc(OC)c(OC)c(OC)c13	none (no result: LASV entry inh, Marburg entry inh)
